The residual activity is the signal under treatment as a percentage of the control signal.

SMILES strings stand for the structures.

In the assay the target is RAF proto-oncogene serine/threonine-protein kinase (Homo sapiens) (UniProt P04049). The following applies: at 10 µM.
Chain of RAF proto-oncogene serine/threonine-protein kinase (Homo sapiens) (P04049 whole entry): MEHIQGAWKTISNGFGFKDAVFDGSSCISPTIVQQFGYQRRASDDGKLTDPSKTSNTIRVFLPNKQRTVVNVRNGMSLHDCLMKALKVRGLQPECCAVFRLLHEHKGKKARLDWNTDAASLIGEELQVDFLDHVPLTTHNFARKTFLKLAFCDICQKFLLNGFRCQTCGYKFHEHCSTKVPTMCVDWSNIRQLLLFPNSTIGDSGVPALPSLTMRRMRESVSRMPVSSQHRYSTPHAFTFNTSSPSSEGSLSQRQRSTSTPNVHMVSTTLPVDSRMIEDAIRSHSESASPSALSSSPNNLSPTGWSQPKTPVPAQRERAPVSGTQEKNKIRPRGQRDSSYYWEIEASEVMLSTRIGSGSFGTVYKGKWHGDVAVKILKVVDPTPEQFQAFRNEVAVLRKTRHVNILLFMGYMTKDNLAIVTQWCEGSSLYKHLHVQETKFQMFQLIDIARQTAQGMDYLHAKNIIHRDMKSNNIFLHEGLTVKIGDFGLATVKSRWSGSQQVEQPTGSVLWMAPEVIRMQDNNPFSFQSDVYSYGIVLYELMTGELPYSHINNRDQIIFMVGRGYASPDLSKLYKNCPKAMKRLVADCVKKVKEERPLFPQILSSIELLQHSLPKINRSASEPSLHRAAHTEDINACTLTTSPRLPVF
`c1ccc(-c2n[nH]cc2-c2ccnc3ccccc23)nc1`: the residual activity stood at 51%.
On to `Cn1nc2c3c(cccc31)C(=O)c1ccccc1-2`, for which the residual activity is 72%.
For the compound `COc1ccc(CNc2nc(N(CCO)CCO)nc3c2ncn3C(C)C)cc1`, the residual activity is 69%.
The same measure for `CO[C@@H]1[C@H](N(C)C(=O)c2ccccc2)C[C@H]2O[C@]1(C)n1c3ccccc3c3c4c(c5c6ccccc6n2c5c31)C(=O)NC4`: 90%.
For the compound `C[C@@H](N)[C@H]1CC[C@H](C(=O)Nc2ccncc2)CC1`, the residual activity stood at 108%.
With `Cc1cccc(-c2[nH]c(C(C)(C)C)nc2-c2ccc3c(c2)OCO3)n1`, the residual activity came to 71%.
For the compound `Cc1cc(Nc2nc(-c3ccccc3)nc3ccccc23)n[nH]1`, the residual activity worked out at 62%.
As for `O=C1Nc2ccc(Br)cc2/C1=C\c1cc2c([nH]1)CCCC2`, the residual activity was determined as 102%.
For the compound `Cc1cc2ncc(-c3ccccc3)nc2cc1C`, the residual activity amounted to 83%.
The result for `CCN(CC)C(=O)c1ccc(Nc2nc(OCC3CCCCC3)c3nc[nH]c3n2)cc1` reads 21%; that for `O=C1c2ccccc2-[n+]2ccc3c([nH]c4ccccc43)c21`, 73%.
For `Cc1ccc(S(=O)(=O)/C=C/C#N)cc1`, the residual activity was found to be 87%.
The result for `c1ccc2c(-c3ccncc3)c[nH]c2c1` reads 81%; that for `Cc1cncc2cccc(S(=O)(=O)N3CCCN(C(=O)CN)C[C@H]3C)c12`, 95%.
For the compound `c1ccc(-c2n[nH]c3c2oc2ccccc23)cc1`, the residual activity worked out at 85%.
With `CO[C@H]1C[C@@H]2CC[C@@H](C)[C@@](O)(O2)C(=O)C(=O)N2CCCC[C@H]2C(=O)O[C@H]([C@H](C)C[C@@H]2CC[C@@H](O)[C@H](OC)C2)CC(=O)[C@H](C)/C=C(\C)[C@@H](O)[C@@H](OC)C(=O)[C@H](C)C[C@H](C)/C=C/C=C/C=C/1C`, the residual activity turned out to be 108%.
Regarding `Nc1cccc(-c2cc3c(Oc4cccc(O)c4)ncnc3[nH]2)c1`, the residual activity is 10%.
The result for `COc1ccc(S(=O)(=O)N(CCO)c2ccccc2CN(C)C/C=C/c2ccc(Cl)cc2)cc1` reads 73%; that for `O=C1Nc2ccccc2/C1=C1/Nc2ccccc2/C1=N\OCCC(O)CO` (centres undefined), 60%.
Regarding `COc1cc2ncnc(Nc3ccc(NC(=O)c4ccccc4)cc3)c2cc1OC`, the residual activity was found to be 93%.
With `N#Cc1cnc2cnc(NCc3cccnc3)cc2c1Nc1ccc(F)c(Cl)c1`, the residual activity came to 91%.
Turning to `Ic1cccc(CSc2nnc(-c3ccncc3)o2)c1`, the residual activity was determined as 64%.
The same measure for `O=C(Nc1cccc(Nc2cc(Nc3cccc(C(F)(F)F)c3)ncn2)c1)C1CC1`: 87%; for `O=[N+]([O-])c1ccc(-c2nc(-c3ccc(F)cc3)c(-c3ccncc3)[nH]2)cc1`: 13%; for `N#CC(C#N)=C(N)/C(C#N)=C/c1ccc(O)cc1`: 88%.
The result for `O=Nc1c(-c2c(O)[nH]c3ccccc23)[nH]c2ccccc12` reads 66%; that for `CN(C)CCCn1cc(C2=C(c3c[nH]c4ccccc34)C(=O)NC2=O)c2ccccc21`, 110%; that for `O=C1Nc2cc(Br)ccc2/C1=C1/Nc2ccccc2/C1=N\O`, 68%.
With `COc1cc2ncc(-c3ccccc3)nc2cc1OC`, the residual activity stood at 86%.
`O=C1NC(=O)/C(=C/c2ccc3c(c2)OC(F)(F)O3)S1`: the residual activity came to 101%.
Consider `CC(=O)c1ccc(N2CCOCC2)cc1O`, for which the residual activity stood at 97%.
On to `Nc1n[nH]c2nnc(-c3c(-c4ccccc4)nn4ccccc34)cc12`, for which the residual activity amounted to 62%.
The result for `Nc1nc(Nc2ccc(S(N)(=O)=O)cc2)nn1C(=S)Nc1c(F)cccc1F` reads 26%.
The result for `Cn1cnc2cc3c(Nc4cccc(Br)c4)ncnc3cc21` reads 90%.
